# Screening data deposited in PubChem BioAssay by several laboratories.
# Shn3 3UTR inh – inhibitors of Schnurri-3 3'UTR reporter in osteoblasts; hit rate 0.52% among 360,000; Clone20 osteoblast Shn3 3'UTR firefly luciferase, 24 h; inhibition, % at 12.5 µM;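 active = mean inhibition of at least 75% with every replicate also reaching 75%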;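 also: 0% = median of neutral control wells and 100% = pilot-screen positive control compound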
# HIF-2a inh – HIF-2a inhibition; hit rate 0.72% among 360,000; inhibition, % at 18.8 µM; AID 624352; 786-0 RCC cells HIF-2a reporter, luciferase luminescence, overnight;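 active = inhibition of the luminescence signal of 40% or more relative to plate controls, in a single-dose primary screen at 18.75 µM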
# EBV LMP1 NFkB – Epstein-Barr LMP1 NF-kappaB reporter inhibition. LMP1-induced NF-kappaB luciferase reporter cells, luminescence. inhibition, % at 12.5 µM. hit rate 0.69% among 350,000; in the data active = inhibition above about 41%;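 also: 0% = neutral control wells and 100% = reference inhibitor control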
# TROY NFkB inh – blocks TROY-dependent signaling in reporter cells; Q293 LMP1-TROYcd NF-kB luciferase reporter, 4 h; hit rate 0.98% among 360,000; inhibition, % at 10 µM;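 active = compounds whose plate-normalised and pattern-corrected inhibition of the luciferase reporter signal at the single screening dose is 50% or more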
# TWEAK Fn14 block – inhibitors of TWEAK-Fn14 interaction signaling | TWEAK-stimulated Fn14 reporter cells, luciferase luminescence, 8 h | AID 1159606 | hit rate 2% among 360,000 | inhibition, % at 10 µM; in the data active = inhibition above about 50%
# TRPM1 prom inh – inhibitors of MITF-driven TRPM1 promoter in melanoma cells; AID 488899; hit rate 0.83% among 330,000; inhibition, % at 12.5 µM; SK-MEL-5 TRPM1 promoter luciferase, 24 h;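 active = mean inhibition across replicates of 60% or more, whatever share of single replicates reaches that level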
# An asterisk follows results filed as active; x = no result given. An excerpt weighted towards active compounds, which were near 3.4% of everything screened.
SMILES,Shn3 3UTR inh,HIF-2a inh,EBV LMP1 NFkB,TROY NFkB inh,TWEAK Fn14 block,TRPM1 prom inh
O=C(CCn1c(=O)c2cccn2c2cccnc21)NCCCN1CCN(c2ccc(F)cc2)CC1,61,13,0,4,-19,x
C#CCN(C[C@H]1[C@H](OC(=O)NC2CCCC2)[C@H](OC(=O)NC2CCCC2)C[C@@H](C(=O)OC)[C@H]1C(=O)OC)S(=O)(=O)c1ccc(C)cc1,13,-2,-24,21,18,x
CC(C)(C)OC(=O)N1Cc2[nH]c3ccccc3c2C[C@@H]1C(=O)O,-64,9,-1,-10,10,10
CC1(C)NC(=O)N(CC(=O)OCC(=O)NC(=O)c2ccccc2)C1=O,-3,14,0,1,9,-7
N#Cc1cn(Cc2cccc(Cl)c2)c2ccccc12,-1,22,4,13,-1,3
CCOC(=O)C(=CNc1ccc(-c2ccco2)c(Cl)c1)C(=O)OCC,-9,-25,47*,10,3,8
COc1cccc(-c2ccc3ncnc(NCc4cccs4)c3c2)c1,-15,21,4,44,69*,7
COCCNC(=O)C1(C)CCN(Cc2csc(-c3ccc(Cl)cc3)n2)C1 (stereo unspecified),-5,-34,x,0,-2,x
O=C(O)c1cc(C(=O)O)cc(N2C(=O)CSC2=S)c1,11,-1,1,-5,16,-5
Cc1ccc(NC2=C(N3CCOCC3)C(=O)c3ccccc3C2=O)cc1,-47,-170,4,-1,2,6
CCOc1cc(/C=N/Nc2nc(-c3cccc(S(=O)(=O)N4CCCC4)c3)cs2)ccc1O,40,9,0,15,61*,2
CCCS(=O)(=O)NC(=O)C1(C)CCN(C(=O)c2cccc3ccccc23)C1 (stereo unspecified),-9,13,x,9,-8,x
CCOC(=O)c1c(-c2ccccc2)c[nH]c1C,-16,-138,-12,-45,-25,-36
CCn1c2ccccc2c2cc(/C=N/NC(=O)c3ccccc3C)ccc21,26,-15,87*,11,13,-16
COC(CNC(=O)C1CC(=O)N(CCc2ccc(C)cc2)C1)OC (stereo unspecified),-43,19,9,5,-5,-11
Cc1cc(NCCNC2=CC(=O)CCC2)nc2ccccc12,48,9,2,6,73*,8
Cc1ccnc(NC(c2ccccc2)c2ccc3cccnc3c2O)c1 (stereo unspecified),39,16,14,-6,-22,31
CCCCCn1c(=O)[nH]c2cc(C(=O)NCCN3CCCCC3C)ccc2c1=O (stereo unspecified),1,11,-2,-11,37,-18
COc1ccccc1C=C1CCc2ccccc2C1=O,-68,-173,x,27,72*,x
COc1ccc(OC)c2c(C)cc(N3CCCCCC3)nc12,-18,5,12,-4,103*,5
CCCS(=O)(=O)N1CCN(C(=O)c2ccco2)CC1,9,4,1,13,77*,2
CCCNC(=O)C1(C)CCN(C(=O)c2ccc(OC)cc2OC)C1 (stereo unspecified),-5,17,x,-4,-16,x
CC(=O)c1cccc(OC(=O)C2=CC=CN3CCS(=O)(=O)N=C23)c1,-17,0,1,4,8,3
O=C(CCN=C1NS(=O)(=O)c2ccccc21)N1CCc2ccccc2C1,8,-16,0,-4,5,5
CCOC(=O)[C@H]1[C@H]2COc3ccc(OC)cc3[C@@H]2N2C(=O)CN(CCc3c[nH]c4ccccc34)C(=O)[C@@]12C,4,11,10,-5,-5,11
SMILES,Shn3 3UTR inh,HIF-2a inh,EBV LMP1 NFkB,TROY NFkB inh,TWEAK Fn14 block,TRPM1 prom inh
Cc1cc(OCC(=O)Nc2ccc(N3CCN(C(=O)c4ccco4)CC3)cc2)cc(C)c1Cl,9,2,1,52*,52*,2
CC1CCCCN1CCCNC(=O)c1ccc2c(c1)NC(=O)CN2C (stereo unspecified),-34,8,4,17,20,x
CC1=NN(c2cccc(C(=O)O)c2)C(=O)/C1=C\C=C\c1ccco1,-33,-18,4,-38,-7,-22
c1ccc(-c2nc(NCc3ccco3)c3ccccc3n2)nc1,21,-4,63*,-32,5,30
CC1(C)CC(=O)C2=C(C1)NC1=C(C(=O)c3ccccc31)C2c1ccccc1 (stereo unspecified),14,31,6,2,64*,-9
CCCc1nc2oc3c(Cl)ncnc3c2c2c1CCCC2,7,20,-4,2,-7,28
O=C(NC(Cc1c[nH]c2ccccc12)C(=O)N/N=C/c1ccc(Cl)cc1)c1cccs1 (stereo unspecified),27,19,-15,29,53*,19
Cc1ccc(OCC(=O)NCCNC(=O)c2ccco2)cc1C,-15,0,2,-4,52*,15
Cc1cc2nc(N3C(=O)CNC3=S)sc2cc1C,-59,-62,2,63*,90*,4
CCOc1ccccc1NC(=O)c1cccc(NC(=O)c2ccco2)c1,8,-18,3,-15,88*,4
CCOC(=O)NCc1ccc(CNC(=O)OCC)cc1,-13,11,2,x,73*,0
CN(C)C=NC(=O)c1[nH]c2ccc(Cl)cc2c1-c1ccccc1,-41,25,-4,43,69*,37
O=C(Cn1cnc2c(nnn2Cc2ccccc2)c1=O)N1CCN(c2ccccc2)CC1,0,17,83*,3,10,7
CC(C)Oc1ccc(CN2CCC(n3nccc3NC(=O)CCc3ccccc3)CC2)cc1,14,9,0,9,1,3
COc1ccc(C2=NO[C@@H]3C(=O)N(c4ccc5c(c4)OCCO5)C(=O)[C@H]23)cc1OC,31,30,17,69*,81*,5
CC1CCCCN1S(=O)(=O)c1ccc(C(=O)N(CCCN(C)C)c2nc3ccc(Br)cc3s2)cc1 (stereo unspecified),-10,-27,5,-29,-42,95*
Cc1cc(C)n2nc(SCC(=O)N(CCC#N)c3ccccc3F)nc2n1,-16,6,-5,11,-3,-7
O=C(NCCc1c[nH]c2ccccc12)C1CCC(Cn2c(=S)[nH]c3ccccc3c2=O)CC1 (stereo unspecified),52,20,2,29,62*,-1
CCOC(=O)N1CCN(S(=O)(=O)N2CCCC(C(=O)NCc3cc(Br)ccc3OC)C2)CC1 (stereo unspecified),59,15,-2,-5,14,x
COc1ccc(Cc2nc3ccc(C(=O)NCCc4ccncc4)cc3o2)cc1OC,13,3,12,0,9,14
O=C(Oc1ccc(C(=S)N2CCC(O)CC2)cc1)c1ccc(Cl)cc1,9,4,11,57*,-29,2
CN(C)S(=O)(=O)c1ccc(C(=O)Nc2nnc(SCC(=O)NCC3CCCO3)s2)cc1 (stereo unspecified),7,-24,-6,-26,-1,-4
